# In PubChem BioAssay (NCI):
# About 83,000 compounds went through this panel and 20% of them were active in at least one assay; those are over-represented in the sample as a whole.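 Testing used 96-well plates and a 48-hour single-concentration exposure. Example: -40 means 40% of the starting cells died.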 A number with no mark means an inactive call. Active and inactive are the calls of the source. The calls were made as follows: active = growth percent below 10; inactive = the rest.
# How the values were obtained:
# Experiment in all cases: NCI-60 one-dose screen, 48 h (100 = growth as untreated, 0 = no growth, -100 = all killed)
# Settings in all cases: 10 µM unless noted
# DU-145 prostate = test system: DU-145 prostate
# K-562 leukemia = test system: K-562 leukemia
# MALME-3M melanoma = test system: MALME-3M melanoma
# MDA-MB-231 breast = test system: MDA-MB-231 breast
# RXF 393 renal = test system: RXF 393 renal
# SF-268 CNS = test system: SF-268 CNS
# SF-295 CNS = test system: SF-295 CNS
# SF-539 CNS = test system: SF-539 CNS
# UACC-257 melanoma = test system: UACC-257 melanoma
# M14 melanoma = test system: M14 melanoma
Compound,growth (DU-145 prostate),growth (K-562 leukemia),growth (MALME-3M melanoma),growth (MDA-MB-231 breast),growth (RXF 393 renal),growth (SF-268 CNS),growth (SF-295 CNS),growth (SF-539 CNS),growth (UACC-257 melanoma),growth (M14 melanoma)
CCCOC(=O)N[C@H]1CCc2cc(OC)c(OC)c(OC)c2-c2ccc(SC)c(=O)cc21,-18.3% (active),7.7% (active),35.4%,-8.18% (active),19.5%,22.6%,17.3%,-21.5% (active),71.8%,6.23% (active)
Cc1cc2nc3c4ccc(Br)cc4n(CCN(C)C)c3nc2cc1C,3.18% (active),4.08% (active),0.769% (active),15.2%,16.4%,31%,14.8%,17.2%,18%,14.8%
COc1cc(/C=C2\COc3ccc(-c4ccccc4)cc3C2=O)cc(OC)c1,85.8%,,101%,95.5%,66.1%,82.3%,68.9%,100%,70.9%,91.9%
Cc1ccc(-n2nc3c(c(C#N)c2=O)CC(c2ccccc2[N+](=O)[O-])C([N+](=O)[O-])=C3O)cc1 (stereo unspecified),79.8%,,79.5%,70.7%,81.9%,85.7%,105%,96.9%,93.8%,92.1%
c1ccc(-c2c(-c3ccccc3)[n+](Cc3ccc4ccccc4c3)c(-c3cccc4ccccc34)n2Cc2ccc3ccccc3c2)cc1,-51.3% (active),-3.62% (active),-87.9% (active),-70.5% (active),-94.3% (active),-38.9% (active),-86% (active),-83.5% (active),-42.5% (active),-63.5% (active)
Cc1ccc(-c2nc3ccccn3c2/C=C2/C(=O)Nc3cc(Cl)ccc32)cc1,65.5%,,76.1%,76%,77.8%,63.3%,64.5%,79.7%,91.1%,80.4%
CN1CCC(=C(c2ccccc2)c2ccccc2)C(c2ccccc2)C1 (stereo unspecified),104%,106%,104%,94.8%,88%,97.8%,99.3%,101%,105%,112%
CC1=C(C(=O)/C=C/c2c[nH]c3ccccc23)C(c2ccccc2)NC(=S)N1 (stereo unspecified),113%,90.1%,97.7%,85.3%,105%,92.7%,97.6%,98.2%,102%,94.4%
CCCCCCCCO/N=C\c1c2c(O)c3c(O)c(C)c4c(c3c1O)C(=O)C(C)(O/C=C\C(OC)C(C)C(OC(C)=O)C(C)C(O)C(C)C(O)C(C)/C=C\C=C(\C)C(=O)N2)O4 (stereo unspecified),32.9%,16.7%,40.7%,12.7%,38.7%,43.1%,4.44% (active),42.9%,8.62% (active),27%
COc1cc2oc(-c3cccc(C(=O)Nc4ccccc4)c3)cc(=O)c2c(O)c1OC,65.6%,97.1%,64.5%,76.3%,56.5%,37%,70%,19.4%,84.3%,83.7%
N/C(=N\C(N)=N\c1nc2ccccc2s1)c1ccnc(Br)c1,42.7%,14%,64.5%,51.7%,15.7%,50%,5.59% (active),8.41% (active),46.2%,21.5%
COc1ccc(/C=C/c2nc(Nc3cccc(NC(C)=O)c3)c3ccccc3n2)cc1,88.7%,,102%,85.3%,104%,92.1%,83.1%,98.5%,95.6%,72.9%
C=C1C(=O)O[C@H]2[C@H]1CC/C(COC(=O)NCC(C)c1ccc(CC(C)C)cc1)=C\CC[C@@]1(C)O[C@@H]21 (stereo partly specified),16.4%,-18.2% (active),-62.7% (active),-62.8% (active),-73.7% (active),-17.1% (active),83.4%,-77% (active),56.1%,-29.8% (active)
COc1ccc(C(=O)NNc2nc(Cl)nc(N3CCN(C(c4ccccc4)c4ccccc4)CC3)n2)cc1,67.7%,-16.5% (active),46.3%,-1.74% (active),9.64% (active),86.6%,96.8%,33.4%,65.2%,31.3%
N#CC(C#N)=Cc1cc2ccccc2nc1Oc1ccc(C(F)(F)F)cc1,99.1%,64.5%,98.8%,84.5%,92.3%,84.4%,92.2%,96.9%,106%,92.8%
O=c1c2c(c(=O)n1O)c1c3ccc[nH]c3nc1c1nc3[nH]cccc3c12,95.4%,,84.3%,77.4%,87%,71.7%,96%,83.9%,85.4%,94%
CCCCCCCC(=O)OCC/C=C/C1OC1C1OC(=O)/C=C\C=C\C(=O)N(C(C)=O)C(=O)/C=C(/C)CCC2OC2C1OC(=O)NC(C)=O (stereo unspecified),84.3%,,123%,73.9%,78.7%,93.4%,90.9%,25.9%,84.2%,81.7%
C=C1C(=O)O[C@H]2[C@H]1CC/C(CNC(=O)CCc1ccc(OC)cc1)=C\CC[C@@]1(C)O[C@@H]21,24.2%,19.4%,69.2%,65.8%,44.6%,79.5%,91.9%,31.1%,53.1%,42.5%
Cc1ccc(CNc2c3ccccc3nc3cc(NC(=O)CCN4CCCC4)ccc23)cc1,-67.9% (active),-30.3% (active),-94% (active),-7.47% (active),1.55% (active),15.1%,36.7%,16.7%,24.1%,-88% (active)
COc1ccc2c(c1)oc1c(C)c3c(c(C)c12)C(=O)N(CCN1CCOCC1)C3=O,107%,,100%,86.2%,93.9%,99.5%,110%,100%,93.8%,104%
O=C1NN(C(=O)c2ccccc2)C(c2ccc(Cl)c(Cl)c2)=C/C1=C\c1ccc([N+](=O)[O-])cc1,108%,,88.3%,80.4%,74.3%,74.8%,88.5%,90.5%,96.5%,41.8%
Oc1cccc(CCc2ccc(Oc3cc(CCc4cccc(O)c4)cc(O)c3O)cc2)c1,88.8%,,110%,72.8%,81%,51.7%,96.7%,73.9%,95.6%,81.2%
